Rows were chosen to be rich in hits. Some 7.9% of all compounds tested hit in one or more screens of this group.
HCMV antiviral – inhibitors of human cytomegalovirus; HFF cells, HCMV-luciferase reporter, 72 h; hits give low values; actives 4.5% (n = 410,000); activity change, negative = inhibition, % at 57.5 µM; AID 1259415; in the data active means activity change below about -60%; inconclusive means no clear call, values can overlap the other calls; inactive means above about -39%
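Steps: HFFs plated, 16 h 37C; compounds added; HCMV-luciferase added to MOI 1 PFU/cell; 72 h 37C; OneGlo reagent, 5 min room temperature; luminescence read, normalized to controls.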
FMDV antiviral – antivirals against foot and mouth disease virus; FMDV antiviral cell-based qHTS; actives 1.2% (n = 410,000); Potency, µM (highest dose often 57.9 µM), without a hit: at the highest dose activity change, negative = inhibition, hits mostly inhibitors; calls by dose curve; tested in HEK293T cells; further: read-out not given here; potency means the concentration at half of the fitted maximal effect; nearly all actives have a fitted effect of over 45% in size
Marburg entry inh – blocks Marburg virus binding to or entry into cells | Marburg virus pseudotyped entry inhibition, cell reporter | Potency, µM (titrated, usually from 37.8 µM), inactives show at the top dose activity change, negative = inhibition, most hits filed as inhibitors | actives 1.8% (n = 300,000) | AID 540276; calls by dose curve; tested in HEK293 cells; further: potency means the concentration at half of the fitted maximal effect
HCV inhibitor – HCV inhibition. actives 3.4% (n = 340,000). AID 651820. Potency, µM (titrated, usually from 41.8 µM), for inactives: at the top dose activity change, negative = inhibition, usual class: inhibitors. Huh7.5.1 HCVcc-Cre infection, luciferase reporter, 44 h; active means well fitted inhibition curve with a large enough effect; inconclusive means small, poorly fitted or top-dose-only effect, or another doubt; inactive means no such curve, though single readings can be large or run the other way; further: potency means the concentration at half of the fitted maximal effect
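Cells (1,000/well) were plated 4 h before compound, then infected with HCVcc-Cre virus (~0.5 moi). After 44 h further culture, infection was read as luciferase luminescence following a 15 min substrate incubation at room temperature.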
Lassa entry inh – inhibitors of Lassa virus binding or cell entry. Lassa virus pseudotype entry inhibition, cell reporter. Potency, µM (doses to about 37.9 µM), for the others: at the top dose activity change, negative = inhibition, usual class: inhibitors. actives 1.2% (n = 300,000); calls by dose curve; tested in HEK293 cells; further: potency means the concentration at half of the fitted maximal effect; nearly all actives have a fitted effect of over 50% in size
* = called active by the depositor; ? = inconclusive; . = not tested or not shown; ! = not confirmed by another sample; [ ] = remark or other dose. On the % scale 0 is the no-effect control and ±100 the full control effect.

SMILES	HCMV antiviral	FMDV antiviral	Marburg entry inh	HCV inhibitor	Lassa entry inh
Cc1cccc(/C=C2/Sc3ccc(C(=O)N4CCOCC4)cc3NC2=O)c1	-75*	-1%	.	-25%	.
CCN(C(=O)c1ccc(=O)n(C)n1)c1c(N)n(Cc2ccccc2)c(=O)[nH]c1=O	-77*	-11%	1%	-15%	7%
COc1ccc(NCc2cc3ccc(OC)cc3n(CC(=O)Nc3ccc(C)c(C)c3)c2=O)cc1	3	-3%	.	.	2%[46.1 µM]
CCc1ccc2[nH]c(=O)c(CN(Cc3ccc(OC)cc3)Cc3nnnn3CCOC)cc2c1	-12	?	14µM*	-11%	?
Nc1nnnn1/N=C/C(Br)=C/c1ccccc1	9	14µM*	5µM*	10µM*	?
O=C(O)Cc1csc(-c2ccccc2)n1	-63*	17%	-7%[46.1 µM]	-8%	9%[46.1 µM]
CCCCCn1c(N)c(C(=O)NCCN2CCOCC2)c2nc3ccccc3nc21	-40	?	?	-5%	?
COc1ccc(Cn2c(=O)[nH]c3cc(C(=O)NC4CCN(Cc5ccccc5)CC4)ccc32)cc1	-23	?	9.2µM*	10µM*	-25%
O=c1c2ccccc2oc2ccc(C#CC3(O)CCCCC3)cc12	-35	32µM*	.	?	.
CCOC(=O)c1ccc(NS(=O)(=O)c2ccc3c(c2)n(C)c(=O)n3C)cc1	-67*!	-9%	?	-30%	-3%[46.1 µM]
CCc1nc2ccc(C(=O)NCCc3ccccn3)cn2c1N(CC)CCOC	28	-25%	.	.	.
Cc1cccc(N(Cc2ccccc2)C(=O)CCl)c1	-116*	13µM*	?	4µM*	-14%
S=C(Nc1ccc(Oc2ccccc2)cc1)NC1CCCCCC1	-32	35%	?	?	?
COc1ccccc1CNc1nc(NCc2ccc(NC(C)=O)cc2)c2sccc2n1	-8	-25%	.	.	.
CCOc1ccc2[nH]c(=O)c(CN(Cc3cccs3)Cc3nnnn3C(C)(C)C)cc2c1	?	.	?	-16%	?
Cc1cc2sc3ccc(C#CC4(O)CCCCC4)cc3c(=O)c2cc1C	-96*	0.089µM*	.	-1%	.
Cn1nnc(NC(=S)NC(=O)c2ccc3ccccc3c2)n1	-67*	49%	.	.	.
CCN(CC)Cc1c[nH]c2ccccc12	63	?	-17%	-8%	-9%
Cc1ccccc1NC(=NCCCN1CC1)Nc1ccccc1C	-77*	-10%	2.2µM*	?	13µM*
O=C(Nc1ccc(F)cc1)Nc1nnc(SCC(=O)N2CCCCC2)s1	-75*	-17%	.	.	20%[46.1 µM]
C=CCc1ccc(OCCCCN2CC(C)CC(C)C2)c(OC)c1 (stereo unspecified)	-28	-23%	7.1µM*	-14%	?
Cc1cccc(N=NC(=S)NNc2cccc(C)c2)c1	144	44%	19%	19%	4%
COc1ccc(C(=O)Nc2ccccc2C(N)=O)cc1	127	28%	25%	9%	-1%
Cc1nc(Nc2cccc(O)c2)c2oc3ccccc3c2n1	78	-23%	.	13µM*	.
O=C(Nc1nc2n(n1)C(c1ccc(F)cc1)C=C(c1ccccc1)N2)c1ccc(Cl)cc1 (stereo unspecified)	-29	-24%	-18%[46.1 µM]	.	-1%[46.1 µM]
SMILES	HCMV antiviral	FMDV antiviral	Marburg entry inh	HCV inhibitor	Lassa entry inh
Oc1ccc(-[n+]2c(-c3ccccc3)cc(-c3ccccc3)cc2-c2ccccc2)cc1	-97*	10µM*	.	8.9µM*	.
O=C1CC(c2ccc3c(c2)OCCO3)Oc2ccccc21 (stereo unspecified)	12	52%	.	-16%	.
O=C(CCl)Nc1cccc(Oc2ccccc2)c1	-97*	13µM*	?	?	-2%
CN(C)CCNc1ccc2nnn3c4ccc(O)cc4c(=O)c1c23	-88*	-12%	?	10µM*	-12%
Cc1ccc(NC(=O)C2C3CCCCC32)cc1[N+](=O)[O-] (stereo unspecified)	-19	49%	.	-9%	.
Cc1nn2c(=O)cc(COC(=O)c3ccc(NC(=O)c4cccs4)cc3)nc2s1	-100*	14µM*	.	.	13%[46.1 µM]
O=C(O)c1cccc(NC(=S)NC(=O)c2ccc3ccccc3c2)c1	39	14µM*	?	14%	0.79µM*
Cc1ccc(/C=C/c2nc3ccccc3n2S(=O)(=O)c2cccc(Cl)c2)cc1	-82*	-96%	.	.	?
COc1ccc(NC(=O)CSc2c3c(nc4ccccc24)CCC3)c(OC)c1	19	?	2.2µM*	-20%	-15%[46.1 µM]
COc1cccc2sc(N)nc12	-26	-5%	.	-4%	.
CCOC(=O)c1ccc(NC(=O)c2ccc(NS(C)(=O)=O)cc2)cc1	?	.	14%	11µM*	-5%
CN(Cc1ccccc1)C(=O)C(=O)c1c[nH]c2ccccc12	-70*	52%	.	.	.
CCOc1cnc(-c2c(-c3c(Cl)cccc3Cl)noc2C)o1	-61*	-19%	?	-19%	?
Cc1ccc(NC(=O)Cn2c(=O)c3cc(Cl)ccc3n3nncc23)cc1	8	1%	?	.	12%[46.1 µM]
Cc1ccc(Cl)cc1N1CCN(c2ncnc3onc(C)c23)CC1	-13	?	.	.	?
CCN(CC(=O)NCc1ccc(F)cc1)C(=O)COc1ccc(C)c(C)c1	-65*	8%	0%	?	-10%
CC[C@H]1CN2CCC1C[C@@H]2[C@@H](O)c1ccnc2ccc(OC)cc12 (stereo partly specified)	?	-23%	.	-15%	.
Cc1ccc(-c2csc(NC(=O)c3ccc4c(=O)n5c(nc4c3)CCCCC5)n2)cc1	-66*	7.9µM*	?	?	?
O=C(Nc1ccc(Oc2ccccc2)cc1)c1csc(COCCO)n1	-81*	0%	.	.	.
CN1c2ccccc2Oc2c(c(=O)n(C)c(=O)n2C)C1c1cccc([N+](=O)[O-])c1 (stereo unspecified)	1	-29%	?	3.5µM*	-27%
Cc1ccc(S(=O)(=O)N2CCCCC2)cc1NC(=O)c1ccc2c(=O)n3c(nc2c1)CCCCC3	-38	.	?	11µM*	16µM*
Cc1cccc(-n2cnc(C(=O)NNC(=S)Nc3ccc(Cl)cc3)c2)n1	-23	-1%	11µM*	-1%	?
Cc1oc(-c2cccc(Cl)c2)nc1CN1CCCC(C(=O)NC(C)c2ccc3c(c2)OCCO3)C1 (stereo unspecified)	-28	20µM*	.	?	.
c1ccc2c(CNC3CCCCC3)c[nH]c2c1	-29	-27%	?	4%	-5%
